Counter-ions that a name gives are not always drawn. ± gives the standard deviation.
Assays:
Jurkat [1] = experiment: mean cell size (FSC-A) relative to DMSO control (fraction of control); higher = larger cells; conditions: 48 h
In short: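 Jurkat cells seeded at 600 cells/µl were incubated 1 h, then exposed for 48h to the Enzo Screen-Well FDA Approved Drug Library v2.0 at 25µM in 0.9% (v/v) final DMSO. Drugs that cut counts below 20% of controls were diluted 10-fold and retested, down to 25nM. Cell count and mean cell size (forward scatter area) were read on an Accuri C6 flow cytometer, relative to solvent-only controls. Plates held 6-12 controls; values are means of 3 biological replicates.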

Jurkat [2] = experiment: cell count relative to DMSO control (fraction of control); higher = more cells (less growth inhibition); conditions: 48 h

## NC[C@H]1O[C@H](O[C@H]2[C@H](O)[C@@H](O[C@H]3O[C@H](CO)[C@@H](O)[C@H](N)[C@H]3O)[C@H](N)C[C@@H]2N)[C@H](N)C[C@@H]1O [Tobramycin] (concentration: 25 µM)
Jurkat [1]
  mean cell size: 1.01 ± 0.054
Jurkat [2]
  cell count: 0.65 ± 0.082

## CC=CC1=C(C(=O)O)N2C(=O)[C@@H](NC(=O)[C@H](N)c3ccc(O)cc3)[C@H]2SC1 [Cefprozil] (concentration: 25 µM)
Jurkat [1]
  mean cell size: 0.951 ± 0.035
Jurkat [2]
  cell count: 1.06 ± 0.035

## CO/N=C1\CN(c2nc3c(cc2F)c(=O)c(C(=O)O)cn3C2CC2)CC1CN (stereo not drawn) [Gemifloxacin] (concentration: 25 µM)
Jurkat [1]
  mean cell size: 1.09 ± 0.03
Jurkat [2]
  cell count: 0.591 ± 0.16

## NNC(=O)c1ccncc1 [Isoniazid] (concentration: 25 µM)
Jurkat [1]
  mean cell size: 0.969 ± 0.022
Jurkat [2]
  cell count: 0.925 ± 0.019

## COc1c2occc2cc2ccc(=O)oc12 [Methoxsalen (Xanthotoxin)] (concentration: 25 µM)
Jurkat [1]
  mean cell size: 1.04 ± 0.019
Jurkat [2]
  cell count: 0.761 ± 0.14

## C[C@@H](O)[C@H]1C(=O)N2C(C(=O)O)=C(S[C@@H]3CN[C@H](C(=O)N(C)C)C3)[C@H](C)[C@H]12 [Meropenem] (concentration: 25 µM)
Jurkat [1]
  mean cell size: 0.944 ± 0.015
Jurkat [2]
  cell count: 0.939 ± 0.078

## CN1C(C(=O)Nc2ccccn2)=C(O)c2ccccc2S1(=O)=O [Piroxicam] (concentration: 25 µM)
Jurkat [1]
  mean cell size: 0.9597 ± 0.0066
Jurkat [2]
  cell count: 0.738 ± 0.07

## C[C@]12CCC(=O)C=C1[C@@H]1C[C@@H]1[C@H]1[C@@H]3[C@@H]4C[C@@H]4[C@@]4(CCC(=O)O4)[C@@]3(C)CC[C@@H]12 [Drospirenone] (concentration: 25 µM)
Jurkat [1]
  mean cell size: 0.962 ± 0.03
Jurkat [2]
  cell count: 0.692 ± 0.11

## O=c1[nH]c(=O)n([C@H]2C[C@H](O)[C@@H](CO)O2)cc1I [Idoxuridine] (concentration: 25 µM)
Jurkat [1]
  mean cell size: 1.05 ± 0.019
Jurkat [2]
  cell count: 0.235 ± 0.062

## Nc1nc(=O)c2c([nH]1)NCC(CNc1ccc(C(=O)N[C@@H](CCC(=O)O)C(=O)O)cc1)N2C=O (stereo partly drawn) [Leucovorin Calcium Pentahydrate] (concentration: 25 µM)
Jurkat [1]
  mean cell size: 0.933 ± 0.041
Jurkat [2]
  cell count: 1.05 ± 0.035

## Clc1ccc2nsnc2c1NC1=NCCN1 [Tizanidine·HCl] (concentration: 25 µM)
Jurkat [1]
  mean cell size: 1.01 ± 0.014
Jurkat [2]
  cell count: 0.771 ± 0.054

## O=C(O)c1cccnc1 [Niacin (Known As Vitamin B3, Nicotinic Acid And Vitamin Pp)] (concentration: 25 µM)
Jurkat [1]
  mean cell size: 0.945 ± 0.053
Jurkat [2]
  cell count: 0.426 ± 0.096

## Cc1[nH]cnc1CN1CCc2c(c3ccccc3n2C)C1=O [Alosetron·HCl] (concentration: 25 µM)
Jurkat [1]
  mean cell size: 0.954 ± 0.059
Jurkat [2]
  cell count: 0.592 ± 0.12

## NC(=O)C(c1ccccc1)(c1ccccc1)[C@@H]1CCN(CCc2ccc3c(c2)CCO3)C1 [Darifenacin·HBr] (concentration: 25 µM)
Jurkat [1]
  mean cell size: 1.02 ± 0.015
Jurkat [2]
  cell count: 0.723 ± 0.087
